Data on 40 compounds can be found in PubChem BioAssay (NCI).

Molecules are shown by their SMILES. The panel holds about 83,000 compounds, 20% with a hit somewhere; the sample as a whole holds those more often.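 A percent growth of 40 corresponds to 60% growth inhibition; 0 means no net growth; -100 means all cells died. Active threshold: below 10.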 A number with no mark means an inactive call. The source made the active and inactive calls.

The test system of the experiment is MDA-MB-435 melanoma. Nature of the experiment: NCI-60 one-dose screen, 48 h (100 = growth as untreated, 0 = no growth, -100 = all killed). The settings on record: 10 µM unless noted. The method, then: Growth inhibition of the MDA-MB-435 human Melanoma tumor cell line is measured as a screen for anti-cancer activity. Cells are grown in 96 well plates and exposed to the test compound for 48 hours. Compounds are tested at a single concentration, which is 10^-5 M for most compounds. The reported endpoint is percent growth (GI% or GIPRCNT), where numbers from 0 - 100% represent growth inhibition, and numbers from -100% - 0 represent cell death. For example, a value of 40 represents 60% growth inhibition. A value of 0 means no net growth occurred over the course of the experiment. A value of -40 indicates 40% of cells at the beginning of the experiment died by the end of the experiment. A value of -100 means all cells are dead at the end of the experiment.
NCI-60 Human Tumor Cell Lines Screen was performed using the standard one-dose NCI protocol, which is described in more detail at https://dtp.cancer.gov/discovery_development/nci-60/default.htm.
Compounds with GIPRCNT values below 10 were considered active. Activity score was based on GIPRCNT using the following formula: […]
Score is 0 for GIPRCNT values of 100 or above, 50 for GIPRCNT values of 0, and 100 for GIPRCNT values of -100.
`CCn1c2ccc(/C=N/N(C)S(=O)(=O)CCN(C)C)cc2c2cc(/C=N/N(C)S(=O)(=O)CCN(C)C)ccc21`: the growth was 62%.
Regarding `NC1=NC2(CCCC2)N(c2ccc(S(=O)(=O)Nc3nccs3)cc2)C(N)=N1`, the growth is 107%.
As for `Cn1c2nc3ccccc3c-2cc2ccccc21`, the figure is 39.5%.
Turning to `N#C/C(=C\c1cccc2c1OCO2)C(=O)Nc1sc2c(c1C#N)CCCC2`, the growth is 103%.
Consider `O=C1CSC(c2cn(-c3ccccc3)nc2-c2ccc(Cl)cc2)N1c1ccccc1` (stereo not given), for which the growth was 103%.
For `Cn1ncc2ncc(-c3ccc4ncc(C#N)c(N5CCc6cc(F)c(Cl)cc65)c4c3)cc21`, the growth is 27.1%.
For `Cc1ccc2c(n1)C(=O)C(Cl)=C(Nc1ccc(C(C)C)cc1)C2=O`, the growth is -81.2% (active).
As for `O=C(CSc1nnc(-c2ccc(Cl)cc2)n1-c1ccccc1)Nc1cccc(F)c1`, the figure is 49.6%; as for `Cc1ccc(S(=O)(=O)NCCCNc2nc(Nc3ccc(N4CCN(C)CC4)cc3)nc3ccsc23)cc1`, 0.595% (active); as for `CC[C@]12CC(C(=O)OC)=C3Nc4ccccc4[C@@]34CCN(C14)[C@@H]1c3cc4c(cc3O[C@@H]1[C@H]2O)NC1=C(C(=O)OC)C[C@@]2(CC)C3N(CC[C@@]143)C[C@H]1O[C@H]12` (stereo not given in full), -10.9% (active).
For the compound `CCOC(=O)c1ccc(NC2=C(Cl)C(=O)c3nc(C)ccc3C2=O)cc1`, the growth was 21.6%.
`COc1ccc(-c2c(C(N)=O)c(N)n(Cc3nc4ccccc4[nH]3)c(=O)c2C#N)c(OC)c1`: the growth is 109%.
As to `Cc1ccc(Nc2nc(SC(C)C)nc(-c3ccccc3)c2C#N)cc1`, the growth is 102%.
`Cc1cc(=O)oc2cc(OCCCOc3ccc(/C=C/C(=O)Nc4ccc(Br)cc4)cc3)ccc12`: the growth is 97.3%.
On to `CCC1=Cc2c(OC)cccc2OC12C=Cc1c(OC)cccc1O2` (stereo not given), for which the growth is -18.8% (active).
In the case of `Nn1c(=O)n(-c2cccc(C(F)(F)F)c2)c(=O)c2cc(-c3ccc(F)cc3F)ccc21`, the growth was 3.27% (active).
`CN1CCN(c2ccc(Nc3nc(NCCCNS(=O)(=O)c4ccc(Cl)cc4)c4sccc4n3)cc2)CC1`: the growth is 7.33% (active).
With `CCOC(=O)c1ccc(NC2=CC(=O)C(C)=C(C)C2=O)cc1`, the growth is 44.2%.
Consider `COc1cc(C(=O)c2cc(C(C)=O)c3cccc(C)n23)cc(OC)c1OC`, for which the growth is -30.1% (active).
Turning to `COc1ccc(N2CCN(C3=C(Cl)C(=O)c4ncccc4C3=O)CC2)cc1`, the growth was -59.9% (active).
Take `Cn1cc(-c2cc3ncnc(Nc4ccc(NC(=O)Nc5cc(C(C)(C)C)on5)cc4)c3s2)cn1`: the growth was 17.5%.
As for `CC1=C(C)C(=O)C(Nc2cccc(C(=O)OC(C)(C)C)c2)=CC1=O`, the figure is 87.1%.
The result for `Oc1ccc(-c2nc3ccc(/C(=N\N=C\c4ccc(Cl)cc4)c4ccccc4)cc3[nH]2)cc1` reads 84.4%.
Regarding `O=c1c2cc(-c3ccc(F)cc3F)ccc2n(Nc2ccccc2)c(=O)n1-c1cccc(C(F)(F)F)c1`, the growth is 5.62% (active).
The result for `CC1CC(=O)C2=C(C1)Nc1ccc(Br)cc1CC2c1c[nH]c2ccc(Br)cc12` (stereo not given) reads -18.5% (active); that for `COc1ccc(-c2cnc(NC(=O)CCCCCCNC(=O)C(O)(O)C(F)(F)F)s2)cc1`, 5.55% (active).
The result for `C/C(=N\NC(=O)/C=C/CC(=O)O)c1nnn(-c2ccc([N+](=O)[O-])cc2)c1C` reads 103%; that for `C#CCOc1ccccc1/C=N/Nc1nc(-c2ccc(Cl)cc2)cs1`, 104%; that for `Cc1[nH]c(C(=O)Nc2ccc(C(=O)NCC3CCNCC3)cc2OC(C)C)c(Cl)c1Cl`, 72.2%.
The result for `Clc1ccc2[nH]cc(-c3cncn3CCc3ccc4c(c3)OCO4)c2c1` reads 71.3%; that for `N#Cc1c(-c2ccc(Br)cc2)cc(-c2c[nH]c3ccccc23)nc1N`, 0.353% (active).
Consider `CC1(C)CC[C@]2(C(=O)NCCCCCCN(CCCN)CCCN)CC[C@]3(C)C(=CC[C@@H]4[C@@]5(C)CC[C@H](O)C(C)(C)[C@@H]5CC[C@]43C)[C@@H]2C1`, for which the growth was 105%.
On to `C[C@H]1OCC2(CCN(c3cnc(C(=O)Nc4cc(F)cc5cccnc45)cn3)CC2)[C@H]1N`, for which the growth was 79.7%.
For `CC(C)(C)c1cc(NC(=O)Nc2ccc(-c3cn4c5c(sc4n3)CCc3cn(CCCN4CCCCC4)cc3-5)cc2)no1`, the growth was -98.5% (active).
Consider `NS(=O)(=O)c1ccc(Nc2nc(N/N=C/C=C/c3ccccc3)nc(Nc3ccccc3)n2)cc1`, for which the growth is 51.6%.
Turning to `CCOC(=O)c1c(NCC(=O)Nc2cccc([N+](=O)[O-])c2)sc(C(C)=O)c1C`, the growth is -26% (active).
In the case of `CC(=O)c1c([Si](C)(C)C)c2cc(C#N)ccn2c1C(=O)c1ccc(Br)cc1`, the growth is 92.5%.
`CCS(=O)(=O)Nc1ccc(C(=O)CC2(O)C(=O)Nc3ccccc32)cc1` (stereo not given): the growth is 108%.
As to `Clc1ccc(CSc2nnc(-c3ccc(Cl)cc3)n2-c2ccccc2)cc1`, the growth is 90%.
For `CCC(=C(c1ccc(OCCN2CCCCCC2)cc1)c1ccc(OCCN2CCCCCC2)cc1)c1ccc(Cl)cc1`, the growth was -85.8% (active).
